This note sets out measurements from PubChem BioAssay (NCI).

Among the test systems are HCT-15 colon; HT29 colon; SNB-75 CNS; SNB-19 CNS; U251 CNS; PC-3 prostate; SK-MEL-5 melanoma; UACC-62 melanoma; SK-MEL-28 melanoma.
Common to all, as to assay: NCI-60 one-dose screen, 48 h (100 = growth as untreated, 0 = no growth, -100 = all killed)
Common to all, as to conditions: 10 µM unless noted

The panel holds about 83,000 compounds, 20% with a hit somewhere; the sample as a whole holds those more often.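 Compound tested at a single concentration for 48 hours in 96-well plates; a percent growth value below 10 was scored as active.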 Values without a mark were called inactive. Active and inactive are the calls of the source.

Turning to `Cc1ccc(-c2ccc(/C=C(\C#N)c3nc(-c4ccco4)cs3)o2)cc1`, the growth is 69.2% in the test with HCT-15 colon; 102% in the test on HT29 colon; 84.9% with SNB-75 CNS; 99.6% in the test with SNB-19 CNS; 98.7% in the test on U251 CNS; 100% in the test on PC-3 prostate. Besides, the growth with SK-MEL-5 melanoma was 87.8%; with UACC-62 melanoma it was 87.5%; in the test on SK-MEL-28 melanoma it was 112%.

Turning to `O=[N+]([O-])c1cccc(/C=N\Nc2ccccc2)c1`, the growth was 58% in the test on HCT-15 colon; 80% in the test on HT29 colon; 78.5% in the test on SNB-75 CNS; 95.5% in the test with SNB-19 CNS; 83.4% in the test with U251 CNS; 67% with PC-3 prostate. Also, the growth is 92.5% in the test on SK-MEL-5 melanoma, 4.87% (active) in the test on UACC-62 melanoma and 103% in the test with SK-MEL-28 melanoma.

Consider `Cc1nn(-c2ccc(Cl)cc2)c(=O)n1CCn1cnc2ccccc21`, for which the growth is 104% with HCT-15 colon; 102% in the test on HT29 colon; 106% in the test on SNB-75 CNS; 113% in the test with SNB-19 CNS; 101% with U251 CNS; 104% in the test with PC-3 prostate. Further, the growth is 113% in the test with SK-MEL-5 melanoma, 101% in the test on UACC-62 melanoma and 114% in the test with SK-MEL-28 melanoma.

`C=C(C)[C@@H]1CC[C@]2(C(=O)OC)CC[C@]3(C)[C@H](CC[C@@H]4[C@@](C)(CC/C(N)=N/O)[C@H](C(=C)C)CC[C@]43C)[C@@H]12`: the growth with HCT-15 colon was 102%; with HT29 colon, 99.1%; in the test with SNB-75 CNS it was 95.4%; in the test on SNB-19 CNS, 95.9%; in the test on U251 CNS, 97.7%; in the test with PC-3 prostate, 86.1%. Besides, the growth with SK-MEL-5 melanoma is 94.2%; in the test with UACC-62 melanoma, 99.6%; in the test with SK-MEL-28 melanoma, 101%.

With `Oc1cccc2oc(=S)[nH]c12`, the growth with HCT-15 colon was 102%; in the test with HT29 colon, 113%; in the test on SNB-75 CNS, 86.4%; in the test with SNB-19 CNS, 106%; with U251 CNS, 109%; with PC-3 prostate, 111%. The growth in the test on SK-MEL-5 melanoma was 105%; in the test with UACC-62 melanoma, 101%; with SK-MEL-28 melanoma it was 104%.

With `Cn1cc(-c2csc(-c3cn(C(=O)OC(C)(C)C)c4ccccc34)n2)c2cccnc21`, the growth is 52.4% in the test with HCT-15 colon; 13% in the test with HT29 colon; 57.7% with SNB-75 CNS; 83.3% in the test with SNB-19 CNS; 61.7% in the test on U251 CNS; 48.5% in the test on PC-3 prostate. The values for the growth with SK-MEL-5 melanoma, with UACC-62 melanoma and with SK-MEL-28 melanoma were 64%, 62.1% and 79.2%, respectively.

Turning to `COc1cc2nc(Cl)nc(Nc3cccc(C(=O)/C=C/c4ccccc4)c3)c2cc1OC`, the growth in the test on HCT-15 colon was -34.1% (active); with HT29 colon, 4.17% (active); in the test with SNB-75 CNS, 62.1%; in the test on SNB-19 CNS, 32.9%; with U251 CNS, 21.4%; in the test with PC-3 prostate, 49.2%. Also, the growth in the test with SK-MEL-5 melanoma was 68.8%; in the test on UACC-62 melanoma, 57.8%; in the test with SK-MEL-28 melanoma, 56.4%.

For `COc1ccc2[nH]cc(-c3nc(-c4c[nH]c5ncccc45)cs3)c2c1`, the growth in the test with HCT-15 colon was -34.8% (active); in the test on HT29 colon, 12.1%; in the test with SNB-75 CNS it was 19.5%; in the test on SNB-19 CNS it was 77.4%; in the test with U251 CNS it was 34.8%; with PC-3 prostate it was 44.2%. In addition, the results for the growth with SK-MEL-5 melanoma, in the test with UACC-62 melanoma and in the test on SK-MEL-28 melanoma were 48.2%, 50.4% and 69.9%, respectively.

As to `C=COCCCCCCCCCCCCCCCCCC`, the growth with HCT-15 colon was 114%; in the test with HT29 colon, 102%; with SNB-75 CNS it was 122%; in the test with SNB-19 CNS it was 96.9%; in the test on U251 CNS, 106%; in the test with PC-3 prostate, 84.5%. Also, the results for the growth in the test on SK-MEL-5 melanoma, in the test on UACC-62 melanoma and in the test with SK-MEL-28 melanoma were 112%, 88.6% and 104%, respectively.

With `CC(=O)NC1=C(C#N)C(c2ccccc2Cl)c2c(ccc3ccccc23)O1` (stereo not given), the growth was 32% with HCT-15 colon; 51.6% with HT29 colon; 30.1% in the test on SNB-75 CNS; 58.1% in the test with SNB-19 CNS; 69.3% in the test with U251 CNS; 60.6% with PC-3 prostate. Also, the growth in the test with SK-MEL-5 melanoma was 56.7%; with UACC-62 melanoma, 36.6%; in the test on SK-MEL-28 melanoma it was 66.4%.

For `CCOc1ccc(NC(=O)c2ccoc2COc2ccccc2)cc1`, the growth was 101% with HCT-15 colon; 107% with HT29 colon; 107% with SNB-75 CNS; 95.3% in the test on SNB-19 CNS; 99.4% with U251 CNS; 95.7% in the test with PC-3 prostate. In addition, the growth in the test with SK-MEL-5 melanoma is 99.1%; in the test with UACC-62 melanoma, 79.8%; in the test with SK-MEL-28 melanoma, 101%.

Consider `N=C(N)c1ccc(S(N)(=O)=O)cc1`, for which the growth with HCT-15 colon was 104%; in the test with HT29 colon it was 105%; in the test on SNB-75 CNS it was 96.1%; in the test on SNB-19 CNS, 99.1%; with U251 CNS it was 99.4%; with PC-3 prostate, 98.4%. Besides, the growth with SK-MEL-5 melanoma is 95.3%; in the test on UACC-62 melanoma it was 99.2%; in the test on SK-MEL-28 melanoma it was 104%.

For `Nc1c(C(=O)Nc2cccc(Br)c2)sc2nc3c(cc12)C(=O)CCC3`, the growth in the test with HCT-15 colon is 33%; in the test with HT29 colon, 8.17% (active); in the test with SNB-75 CNS it was -4.52% (active); in the test on SNB-19 CNS, 32.7%; in the test on U251 CNS, 37.7%; in the test with PC-3 prostate, 14.3%. The growth is 20.5% in the test on SK-MEL-5 melanoma, 35.3% in the test on UACC-62 melanoma and 48.3% with SK-MEL-28 melanoma.

As to `CCN1CCN(C(=O)[C@@]2(C)CC[C@]3(C)CC[C@]4(C)C(=CC(=O)[C@@H]5[C@@]6(C)CC[C@H](OCCC#N)C(C)(C)[C@@H]6CC[C@]54C)[C@@H]3C2)CC1`, the growth with HCT-15 colon is 69.5%; with HT29 colon, 42.6%; with SNB-75 CNS it was 59.9%; with SNB-19 CNS, 103%; in the test with U251 CNS, 64.2%; in the test on PC-3 prostate, 72.1%. The growth was 90.2% in the test with SK-MEL-5 melanoma, 87.1% in the test on UACC-62 melanoma and 67.7% with SK-MEL-28 melanoma.

Consider `CC(C)c1cc(C(=O)O)c(O)c(C(C)C)c1.CC(C)c1cc(C(=O)O)c(O)c(C(C)C)c1.[Mn]`, for which the growth is 108% in the test with HCT-15 colon; 119% with HT29 colon; 106% in the test with SNB-75 CNS; 91.6% in the test on SNB-19 CNS; 98.3% in the test on U251 CNS; 98.2% with PC-3 prostate. The growth was 94.3% in the test on SK-MEL-5 melanoma, 94.9% in the test with UACC-62 melanoma and 113% with SK-MEL-28 melanoma.
